Compounds with a hit are over-represented: about 4.3% of the library has one in this group of screens.
MazF activator – activators of E. coli MazEF toxin-antitoxin RNase, primary screen, biochemical, fluorescence, uHTS; activation, % at 20 µM; 350,000 compounds, 0.32% hits; Endoribonuclease toxin MazF (Escherichia coli (strain K12)), P0AE70; AID 504720, 2011; FAM/BHQ RNA-DNA oligo cleavage fluorescence, 5 h; in the data active means activation above about 50%
Anthrax LF prot – Bacillus anthracis LF protease inhibitors, primary screen, biochemical, multiplex microsphere, MLPCN library. Lethal factor (Bacillus anthracis), P15917. multiplex microsphere protease cleavage assay. inhibition, % at 10 µM. 360,000 compounds, 0.12% hits; further: plate controls were buffer without enzyme for full effect and enzyme alone for no effect
Bead autofluor – flagged as autofluorescent in microsphere protease counterscreen | compound autofluorescence counterscreen, microsphere flow cytometry; active compounds read high | fluorescence intensity (concentration not given with the values) | 360,000 compounds, 3.1% hits | AID 624483; in the data active means fluorescence intensity above about 16000; inconclusive means no clear call, values can overlap the other calls
BoNT A protease – BoNT/A light chain protease inhibitors, primary screen, biochemical, flow cytometry, MLPCN library. multiplex microsphere protease substrate cleavage. Botulinum neurotoxin type A light chain protease (Clostridium botulinum A str. ATCC 3502). 360,000 compounds, 0.17% hits. inhibition, % at 10 µM; further: plate controls were buffer without enzyme for full effect and enzyme alone for no effect
BoNT F protease – BoNT/F light chain protease inhibitors, primary screen, biochemical, flow cytometry, MLPCN library; Botulinum neurotoxin type F light chain protease (Clostridium botulinum); Multiplex microsphere protease cleavage assay; inhibition, % at 10 µM; 360,000 compounds, 0.22% hits; in the data active means inhibition above about 35%, passing the limit was not always enough; inconclusive means no clear call, values can overlap the other calls; further: plate controls were buffer without enzyme for full effect and enzyme alone for no effect
PfHsp40 yeast – rescue of yeast from PfHsp40 toxicity, primary screen, S. cerevisiae, ATP luminescence | S. cerevisiae expressing PfHsp40, growth rescue | growth rescue, % at 12.5 µM | 340,000 compounds, 0.68% hits; in the data active means growth rescue above about 28%, passing the limit was not always enough; inconclusive means no clear call, values can overlap the other calls;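 further: yeast W303a lacking pdr1 and pdr3 grown in galactose medium; growth measured after three days at 30 °C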
* hit, by the source's call. Unless noted, no stated cut-off is given here; in the data, active means inhibition above about 30%; inconclusive means no clear call, values can overlap the other calls; inactive means below that.

Screening Cc1nc(C)c(C(=O)OCC(=O)N(C)c2ccccc2)s1 returned MazF activator 2.2, Anthrax LF prot -0.6, Bead autofluor 4739, BoNT A protease -1.8, BoNT F protease 5.5 and PfHsp40 yeast -0.7.
For N#Cc1ccc(COc2cccc3cccnc23)cc1 the results were MazF activator 2.8, Anthrax LF prot -1.3, Bead autofluor 5469, BoNT A protease -0.8, BoNT F protease -1.0 and PfHsp40 yeast -0.5.
O=C1CC(C(=O)N2CCCc3ccccc32)CN1c1ccc(Cl)cc1 (stereo not drawn) was read as MazF activator 8.4, Anthrax LF prot -4.2, Bead autofluor 3306, BoNT A protease -0.5, BoNT F protease 7.3 and PfHsp40 yeast 0.4.
Screening O=C1c2ccccc2C(=O)N1Cc1nc(-c2ccccc2)no1 returned MazF activator 7.3, Anthrax LF prot -1.1, Bead autofluor 21600*, BoNT A protease -3.5, BoNT F protease -5.3 and PfHsp40 yeast 0.1.
Screening COC(=O)c1ccc2c(=O)[nH]c(CN3c4ccccc4CC3C)nc2c1 (stereo not drawn) returned MazF activator 2.2, Anthrax LF prot -6.7, Bead autofluor 19519*, BoNT A protease inconclusive, BoNT F protease -2.2 and PfHsp40 yeast -0.4.
`Cc1ccc(N(CC(=O)N2CCn3c2nc2ccccc23)S(=O)(=O)c2c(C)n[nH]c2C)cc1` gave MazF activator 3.0, Anthrax LF prot -6.7, Bead autofluor 17135*, BoNT A protease -2.8, BoNT F protease -0.2 and PfHsp40 yeast 1.3.
Screening CCCCn1c(N)c(N(C)C(=O)c2ccccc2Oc2ccccc2)c(=O)[nH]c1=O returned MazF activator -16.6, Anthrax LF prot 7.6, Bead autofluor 2842, BoNT A protease 0.5, BoNT F protease 3.6 and PfHsp40 yeast 0.4.
`CC(C)CCC(CCN1CCOCC1)c1ccc2c(c1)OCO2` (stereo not drawn) gave MazF activator -3.0, Anthrax LF prot -1.9, Bead autofluor 20867*, BoNT A protease -1.4, BoNT F protease -0.5 and PfHsp40 yeast 0.6.
Screening O=c1cc(-c2ccc(O)c(O)c2)oc2c1ccc1ccccc12 returned MazF activator 119.1*, Anthrax LF prot -4.8, Bead autofluor 8343, BoNT A protease 1.7, BoNT F protease -10.6 and PfHsp40 yeast 2.6.
For Cc1cc2ccccn2c1C(=O)c1nc(NCc2ccccc2)ncc1Cl the results were MazF activator -0.8, Anthrax LF prot 0.3, Bead autofluor 2563, BoNT A protease -0.1, BoNT F protease -6.5 and PfHsp40 yeast 0.7.
For COCC(C)NC(=O)c1cc2c(ccc3ccccc32)oc1=O (stereo not drawn) the results were MazF activator 4.3, Anthrax LF prot 8.7, Bead autofluor 3156, BoNT A protease 0.1, BoNT F protease 3.5 and PfHsp40 yeast -0.2.
`O=C(Cn1[nH]c(=O)c2ccccc2c1=O)NC1CCCCCC1` gave MazF activator -1.0, Anthrax LF prot -1.2, Bead autofluor 2395, BoNT A protease -0.1, BoNT F protease -5.3 and PfHsp40 yeast 0.2.
Screening COc1ccc(C(NC(=O)CC(C)C)c2c(O)ccc3ccccc23)cc1 (stereo not drawn) returned MazF activator 2.0, Anthrax LF prot -12.6, Bead autofluor 3315, BoNT A protease 1.6, BoNT F protease -11.6 and PfHsp40 yeast 33.3*.
Screening O=C(Nc1ccccc1-c1nc2ccccc2s1)c1ccco1 returned MazF activator -2.5, Anthrax LF prot -3.3, Bead autofluor 3130, BoNT A protease -0.1, BoNT F protease -4.7 and PfHsp40 yeast -1.0.
O=C(CSc1ncccc1C(=O)O)NCCC1=CCCCC1 was read as MazF activator 0.5, Anthrax LF prot -2.8, Bead autofluor 20428*, BoNT A protease 0.2, BoNT F protease 1.7 and PfHsp40 yeast -0.3.
`S=C(Nc1ccc(Cl)cc1)Nc1cccc2cnccc12` gave MazF activator 7.1, Anthrax LF prot -2.7, Bead autofluor 2114, BoNT A protease 1.4, BoNT F protease -33.3 and PfHsp40 yeast 105.2*.
CC(=O)NCCn1c(SCC(=O)NCc2ccco2)nc2ccccc2c1=O was read as MazF activator 4.2, Anthrax LF prot -4.5, Bead autofluor 17328*, BoNT A protease -1.6, BoNT F protease -4.2 and PfHsp40 yeast -0.8.

High-throughput results deposited in PubChem BioAssay by several laboratories.
